Measured values reported in the supplement of paper PMC10849652.
Targets with a hit are over-represented here; the source holds about 7,900 in all. About 0.6% of all pairs of compound and target were hits. Values without a mark were called inactive.

Experiments:
Test in all cases: log2 fold change, soluble protein after heating vs DMSO (PISA); higher = thermal stabilisation; K562 cells, 10 uM, 30 min; active = over 0.2 and 3.5 SD of the protein, either way, in both replicates (recomputed)
[1] = compound: NC(=O)Nc1cc(-c2cccc(F)c2)sc1C(=O)N[C@H]1CCCNC1
Outline: (§1)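 K562 cells at 2×10^6 cells/mL were treated for 30 min with 10 μM compound, and aliquots were heated for 3 min over 48°C-58°C before pooling. Extraction used PBS with 0.5% NP-40 at 4°C, and soluble protein was the supernatant after 21,000xg for 90 min, measured by TMTpro 16plex LC-MS/MS with channel sums equalised. Thermal stability values, relative to control samples and from duplicates, are log2 fold changes.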

[2] = compound: NC(=O)c1cnc(N[C@@H]2CCCC[C@@H]2N)nc1Nc1cccc(-n2nccn2)c1
Outline: as §1

[3] = compound: NC1(c2ccc(-c3nc4ccn5c(=O)[nH]nc5c4cc3-c3ccccc3)cc2)CCC1
Outline: as §1

[4] = compound: NCC(=O)Nc1ccc(-n2nc(C(F)(F)F)cc2-c2ccc3c(ccc4ccccc43)c2)cc1
Outline: as §1

[5] = compound: Nc1ccccc1NC(=O)c1ccc(CNC(=O)OCc2cccnc2)cc1 [entinostat]
Outline: as §1

[6] = compound: O=C(CCCCCCC(=O)Nc1ccccc1)NO [vorinostat]
Outline: as §1

[7] = compound: O=C(CCCCCCNC(=O)c1cnc(N(c2ccccc2)c2ccccc2Cl)nc1)NO [citarinostat]
Outline: as §1

[8] = compound: O=C(O)c1ccc2c(c1)nc(Nc1cccc(Cl)c1)c1ccncc12 [silmitasertib]
Outline: as §1

[9] = compound: O=C1NC(=O)C(c2cnc3ccccn23)=C1c1cn2c3c(cc(F)cc13)CN(C(=O)N1CCCCC1)CC2
Outline: as §1

[10] = compound: c1cc(OCCN2CCCCC2)cc(-c2n[nH]c3ccc(-c4nnc[nH]4)cc23)c1
Outline: as §1

[11] = compound: c1cn2cc(-c3ccc4cn[nH]c4c3)nc(Nc3ccc(N4CCOCC4)cc3)c2n1 [entospletinib]
Outline: as §1

Chain of UniProt Q99719 (Q99719 whole entry, looked up): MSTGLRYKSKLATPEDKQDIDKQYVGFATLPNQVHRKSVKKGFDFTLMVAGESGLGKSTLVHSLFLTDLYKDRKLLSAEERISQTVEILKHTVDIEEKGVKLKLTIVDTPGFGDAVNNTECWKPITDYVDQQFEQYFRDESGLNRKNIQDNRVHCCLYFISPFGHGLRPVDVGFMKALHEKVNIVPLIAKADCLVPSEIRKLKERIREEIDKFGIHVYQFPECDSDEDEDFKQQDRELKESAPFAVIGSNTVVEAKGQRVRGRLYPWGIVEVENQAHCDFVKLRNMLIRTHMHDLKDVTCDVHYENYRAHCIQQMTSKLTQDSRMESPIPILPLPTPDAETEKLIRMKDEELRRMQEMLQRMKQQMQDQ
Chain of UniProt P06400 (P06400 whole entry, looked up): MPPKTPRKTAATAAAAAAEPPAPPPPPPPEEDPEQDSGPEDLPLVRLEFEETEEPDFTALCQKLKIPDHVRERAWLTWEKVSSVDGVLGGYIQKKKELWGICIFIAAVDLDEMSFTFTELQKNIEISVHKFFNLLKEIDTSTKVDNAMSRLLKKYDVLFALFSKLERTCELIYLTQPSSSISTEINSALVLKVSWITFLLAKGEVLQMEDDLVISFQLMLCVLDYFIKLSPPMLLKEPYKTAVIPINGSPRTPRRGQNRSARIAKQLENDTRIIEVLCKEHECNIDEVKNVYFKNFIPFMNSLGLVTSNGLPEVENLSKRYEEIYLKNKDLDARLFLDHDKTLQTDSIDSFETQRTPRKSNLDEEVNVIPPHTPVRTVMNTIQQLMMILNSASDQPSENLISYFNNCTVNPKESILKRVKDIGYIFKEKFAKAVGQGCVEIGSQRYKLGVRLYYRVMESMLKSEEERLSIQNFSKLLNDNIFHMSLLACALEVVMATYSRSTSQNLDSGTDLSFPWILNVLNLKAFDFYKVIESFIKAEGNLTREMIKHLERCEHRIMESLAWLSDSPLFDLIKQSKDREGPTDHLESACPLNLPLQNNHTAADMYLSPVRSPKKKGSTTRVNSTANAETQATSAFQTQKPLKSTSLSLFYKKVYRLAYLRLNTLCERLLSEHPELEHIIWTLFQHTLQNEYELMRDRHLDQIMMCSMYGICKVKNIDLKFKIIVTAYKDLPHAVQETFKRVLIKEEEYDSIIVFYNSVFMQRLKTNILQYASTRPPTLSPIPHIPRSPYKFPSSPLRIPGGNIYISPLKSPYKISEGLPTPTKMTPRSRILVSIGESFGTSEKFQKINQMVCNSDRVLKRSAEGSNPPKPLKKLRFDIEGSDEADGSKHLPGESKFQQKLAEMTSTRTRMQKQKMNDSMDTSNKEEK
Chain of UniProt Q9Y3L5 (Q9Y3L5 whole entry, looked up): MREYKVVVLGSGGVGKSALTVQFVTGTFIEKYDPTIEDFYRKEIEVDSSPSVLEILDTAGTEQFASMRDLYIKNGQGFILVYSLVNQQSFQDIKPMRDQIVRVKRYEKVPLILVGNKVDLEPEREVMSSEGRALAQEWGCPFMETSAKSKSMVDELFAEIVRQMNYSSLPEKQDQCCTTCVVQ
Chain of UniProt Q04206 (Q04206 whole entry, looked up): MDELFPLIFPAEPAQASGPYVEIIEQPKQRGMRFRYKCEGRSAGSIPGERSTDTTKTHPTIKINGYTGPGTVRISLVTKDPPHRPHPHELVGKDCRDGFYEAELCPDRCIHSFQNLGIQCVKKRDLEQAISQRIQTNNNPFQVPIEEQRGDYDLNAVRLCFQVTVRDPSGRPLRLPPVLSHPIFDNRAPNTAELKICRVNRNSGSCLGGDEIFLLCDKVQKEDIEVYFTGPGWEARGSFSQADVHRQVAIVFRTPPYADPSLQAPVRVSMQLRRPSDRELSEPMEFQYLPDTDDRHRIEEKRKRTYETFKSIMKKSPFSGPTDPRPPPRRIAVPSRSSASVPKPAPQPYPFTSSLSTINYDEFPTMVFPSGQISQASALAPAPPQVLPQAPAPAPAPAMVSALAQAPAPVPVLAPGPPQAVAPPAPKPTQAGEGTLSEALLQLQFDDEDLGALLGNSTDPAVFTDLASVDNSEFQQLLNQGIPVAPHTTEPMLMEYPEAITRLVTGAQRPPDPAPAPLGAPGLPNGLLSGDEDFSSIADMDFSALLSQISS
Chain of UniProt Q9BUV8 (Q9BUV8 whole entry, looked up): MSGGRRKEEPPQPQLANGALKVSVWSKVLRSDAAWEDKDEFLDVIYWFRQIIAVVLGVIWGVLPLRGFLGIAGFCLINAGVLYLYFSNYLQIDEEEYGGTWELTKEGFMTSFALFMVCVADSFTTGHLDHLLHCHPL
Chain of UniProt Q6NT16 (Q6NT16 whole entry, looked up): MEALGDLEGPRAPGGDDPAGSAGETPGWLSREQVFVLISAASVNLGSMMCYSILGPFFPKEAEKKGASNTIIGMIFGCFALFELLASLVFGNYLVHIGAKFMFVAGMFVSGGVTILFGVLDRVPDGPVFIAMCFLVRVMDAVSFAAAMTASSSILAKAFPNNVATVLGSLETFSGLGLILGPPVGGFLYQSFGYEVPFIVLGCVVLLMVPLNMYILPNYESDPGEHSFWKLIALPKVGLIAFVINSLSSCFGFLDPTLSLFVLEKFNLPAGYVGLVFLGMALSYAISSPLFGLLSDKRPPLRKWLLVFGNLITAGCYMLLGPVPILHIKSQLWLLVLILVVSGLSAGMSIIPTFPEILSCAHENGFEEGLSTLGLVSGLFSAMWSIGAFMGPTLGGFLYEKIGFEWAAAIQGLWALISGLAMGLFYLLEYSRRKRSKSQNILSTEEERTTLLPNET

RPS19 (UniProt P39019) was tested, and the log2 fold change [1] was -0.008, the log2 fold change [2] was 0.075 and the log2 fold change [3] was 0.186. It also gave a log2 fold change [4] of 0.079, a log2 fold change [5] of -0.06 and a log2 fold change [6] of -0.007. It also gave a log2 fold change [7] of -0.059, a log2 fold change [8] of -0.014 and a log2 fold change [9] of 0.051. It also gave a log2 fold change [10] of -0.107 and a log2 fold change [11] of 0.057.

RPS12 (UniProt P25398) gave a log2 fold change [1] of 0.006, a log2 fold change [2] of 0.073 and a log2 fold change [3] of 0.134. For the same target, the log2 fold change [4] was 0.068, the log2 fold change [5] was -0.032 and the log2 fold change [6] was -0.002. It also gave a log2 fold change [7] of 0.009, a log2 fold change [8] of -0.042 and a log2 fold change [9] of 0.076. It also gave a log2 fold change [10] of -0.113 and a log2 fold change [11] of 0.055.

RB1 (UniProt P06400) was tested, and the log2 fold change [1] was 0.11, the log2 fold change [2] was -0.133 and the log2 fold change [3] was -0.072. The log2 fold change [4] was -0.01, the log2 fold change [5] was 0.015 and the log2 fold change [6] was 0.05. For the same target, the log2 fold change [7] was 0.039, the log2 fold change [8] was 0.039 and the log2 fold change [9] was -0.241 (active). It also gave a log2 fold change [10] of -0.038 and a log2 fold change [11] of 0.037.

SLC18B1 (UniProt Q6NT16) was tested, and the log2 fold change [1] was -0.003, the log2 fold change [2] was 0.022 and the log2 fold change [3] was -0.093. The log2 fold change [4] was -0.025, the log2 fold change [5] was 0.038 and the log2 fold change [6] was -0.162. It also gave a log2 fold change [7] of 0.019, a log2 fold change [8] of 0.076 and a log2 fold change [9] of 0.044. It also gave a log2 fold change [10] of -0.044 and a log2 fold change [11] of 0.027.

With RAP2C (UniProt Q9Y3L5) the log2 fold change [1] was 0.072, the log2 fold change [2] was 0.299 (active) and the log2 fold change [3] was 0.133. The log2 fold change [4] was 0.118, the log2 fold change [5] was -0.045 and the log2 fold change [6] was 0.051. The log2 fold change [7] was 0.056, the log2 fold change [8] was -0.04 and the log2 fold change [9] was -0.008. The log2 fold change [10] was -0.061 and the log2 fold change [11] was 0.017.

Work on RELA (UniProt Q04206) yielded a log2 fold change [1] of -0.009, a log2 fold change [2] of -0.06 and a log2 fold change [3] of -0.121. For the same target, the log2 fold change [4] was -0.016, the log2 fold change [5] was 0.019 and the log2 fold change [6] was 0.036. For the same target, the log2 fold change [7] was 0.079, the log2 fold change [8] was -0.029 and the log2 fold change [9] was -0.017. It also gave a log2 fold change [10] of -0.002 and a log2 fold change [11] of -0.062.

For RSL1D1 (UniProt O76021), the log2 fold change [1] was -0.001, the log2 fold change [2] was 0.207 and the log2 fold change [3] was 0.339. For the same target, the log2 fold change [4] was 0.188, the log2 fold change [5] was -0.133 and the log2 fold change [6] was -0.016. For the same target, the log2 fold change [7] was -0.105, the log2 fold change [8] was 0.329 and the log2 fold change [9] was 0.409. It also gave a log2 fold change [10] of -0.265 and a log2 fold change [11] of 0.01.

Target RAB5IF isoform 5 (UniProt Q9BUV8) has a log2 fold change [1] of 0.008, a log2 fold change [2] of 0.103 and a log2 fold change [3] of 0.003. It also gave a log2 fold change [4] of -0.107, a log2 fold change [5] of 0.007 and a log2 fold change [6] of -0.019. The log2 fold change [7] was 0.225, the log2 fold change [8] was -0.032 and the log2 fold change [9] was 0.168. The log2 fold change [10] was 0.047 and the log2 fold change [11] was -0.086.

SEPTIN5 (UniProt Q99719) gave a log2 fold change [1] of -0.005, a log2 fold change [2] of -0.012 and a log2 fold change [3] of -0.011. It also gave a log2 fold change [4] of -0.004, a log2 fold change [5] of -0.017 and a log2 fold change [6] of -0.001. The log2 fold change [7] was 0.059, the log2 fold change [8] was -0.038 and the log2 fold change [9] was -0.013. For the same target, the log2 fold change [10] was -0.021 and the log2 fold change [11] was -0.011.

For RPS27A (UniProt P62979), the log2 fold change [1] was 0.024, the log2 fold change [2] was 0.16 and the log2 fold change [3] was 0.286. For the same target, the log2 fold change [4] was 0.177, the log2 fold change [5] was -0.047 and the log2 fold change [6] was -0.007. It also gave a log2 fold change [7] of -0.211, a log2 fold change [8] of 0.05 and a log2 fold change [9] of 0.064. It also gave a log2 fold change [10] of -0.06 and a log2 fold change [11] of 0.222.
